We go through eight molecules from PubChem BioAssay (Tox21).

“And” between values parts separate entries of the source, which are not always exact repeats. Equal values may be shown once. Records with an inconclusive call do not appear. A structure can be active in one record and inactive in another. The source made the active and inactive calls. Unless noted, the call rests on the fitted dose curve.

Test [1] in a line: Nuclear factor erythroid 2-related factor 2/antioxidant responsive element (Nrf2/ARE) small molecule agonists: qHTS cell viability counter screen in human keratinocytes (AID 1919968; active means well fitted curve in the direction sought with a large enough effect in the repeat runs; an effect the other way counts as inactive or inconclusive; further: nearly all actives have a fitted effect of over 55% in size; further: potency means the concentration at half of the fitted maximal effect). The method in brief:
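CellTiter-Fluor fluorescence, read 1 h after reagent, gave viability in the same wells as the ARE-luciferase assay. KeratinoSens cells (1,500/well) had 23 h compound exposure at 37 C/5% CO2 following 5 h plating.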

A short description of test [2]: Nuclear factor erythroid 2-related factor 2/antioxidant responsive element (Nrf2/ARE) small molecule agonists: luciferase reporter gene qHTS assay in human keratinocytes (AID 1919969). Further: nearly all actives have a fitted effect of over 35% in size. Further: potency means the concentration at half of the fitted maximal effect.
Test [3] has as its target Gonadotropin-releasing hormone receptor (Homo sapiens) (UniProt P30968). In words: Human gonadotropin-releasing hormone receptor (GnRHR) small molecule agonists, calcium flux assay in GnRHR-HEK293 cells (AID 1920063). Further: nearly all actives have a fitted effect of over 35% in size. In a few lines:
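Agonist mode: compounds at 15 concentrations, in triplicate, went onto calcium dye-loaded GnRHR-HEK293 cells. Intracellular calcium was then followed as 480/540 nm fluorescence at 1 s intervals over 3 min.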

Test [4] deals with KiSS-1 receptor (Homo sapiens) (UniProt Q969F8). The test is described as follows: Human kisspeptin (KISS1R) small molecule agonists, calcium flux assay in KISS1R-HEK293 cells (AID 1920064; active means well fitted curve in the direction sought with a large enough effect in the repeat runs; an effect the other way counts as inactive or inconclusive). In a few lines: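 Agonist mode: intracellular calcium rise tracked at 1 s intervals over 3 min (480/540 nm) immediately after compound addition to dye-loaded KISS1R-HEK293 stable cells. Each compound tested at 15 concentrations in triplicate.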

Test [5] can be described thus: G protein-coupled receptor (GPCR) small molecule agonists, calcium flux assay: HEK293 wild type cell line counter screen (AID 1920065). The method in brief: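 Calcium flux counter screen: compound added in agonist mode at 15 concentrations in triplicate to dye-loaded parental HEK293 cells. Fluorescence (480/540) read kinetically for 3 min; ATP served as positive control.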

Test [6] is described as follows: p53 small molecule agonists, cell-based qHTS assay with human liver microsomes: qHTS cell viability counter screen (AID 1963579). Further: nearly all actives have a fitted effect of over 45% in size. The method in brief: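 Viability of p53RE-bla cells is measured as CellTiter-Glo luminescence following a 16 h, 37 C incubation with compound, liver microsomes from human donors and NADPH.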
A short description of test [7]: p53 small molecule agonists, cell-based qHTS assay with rat liver microsomes: qHTS cell viability counter screen (AID 1963580). Further: nearly all actives have a fitted effect of over 45% in size. Further: potency means the concentration at half of the fitted maximal effect. The method in brief:
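After the beta-lactamase ratio was read, CellTiter-Glo was added to the same wells and luminescence measured at 30 min; cells had been treated 16 h at 37 C with compounds, rat liver microsomes and NADPH (0.5 mg/mL final each).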

Test [8] can be described thus: p53 small molecule agonists, cell-based qHTS assay: qHTS cell viability counter screen (AID 1963581). Further: nearly all actives have a fitted effect of over 45% in size. Further: potency means the concentration at half of the fitted maximal effect. In a few lines:
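Counter screen read by CellTiter-Glo luminescence (ATP content, 30 min at room temperature), run in the same wells as the beta-lactamase reporter read. HCT-116 p53RE-bla cells saw compounds for 16 h at 37 C.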

Test [9] is described as follows: p53 small molecule agonists, cell-based qHTS assay (AID 1963582; active means well fitted activation curve with a large enough effect in the signal ratio in the repeat runs, not every such curve was filed as active; the % refers to the signal ratio). The method in brief: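 Read-out is beta-lactamase FRET fluorescence after 2 h at room temperature with LiveBLAzer B/G substrate. p53 response element-bla cells were treated 16 h at 37 C with compounds in DMSO, added 5 h after seeding.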
In test [10] the target is 5-hydroxytryptamine receptor 2A (Homo sapiens) (UniProt P28223). In words: 5-hydroxytryptamine receptor 2A (HTR2A) small molecule antagonists, cell-based qHTS assay (AID 1963586). Further: nearly all actives have a fitted effect of over 45% in size. Further: potency means the concentration at half of the fitted maximal effect. In a few lines: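 CHO cells stably expressing human HTR2A were plated for 18 h at 37 C, then loaded with calcium dye for 1 h. Compounds were preincubated 5 min at room temperature before DOI (4 nM solution) was added. Kinetic fluorescence was read for 3 min.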

Test [11] shares this target. In words: 5-hydroxytryptamine receptor 2A (HTR2A) small molecule agonists, cell-based qHTS assay (AID 1963587). Further: nearly all actives have a fitted effect of over 30% in size. Further: potency means the concentration at half of the fitted maximal effect. In a few lines: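 CHO cells stably expressing human HTR2A, plated 18 h, loaded with calcium dye 1 h at 37 C. Agonist mode: compounds added and intracellular calcium fluorescence recorded kinetically for 2 min at 1 sec intervals.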
Test [12] deals with Muscarinic acetylcholine receptor M1 (Homo sapiens) (UniProt P11229). In words: Cholinergic receptor muscarinic 1 (CHRM1) small molecule antagonists, cell-based qHTS assay (AID 1963588). Further: nearly all actives have a fitted effect of over 40% in size. The method in brief:
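Compounds were tested at 15 concentrations in three independent runs. Dye-loaded CHRM1-CHO cells were exposed 5 min at room temperature before stimulation by acetylcholine added at 50nM. Intracellular calcium was read kinetically on FDSS for 3 min.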

Test [13] has the same target. The test is described as follows: Cholinergic receptor muscarinic 1 (CHRM1) small molecule agonists, cell-based qHTS assay (AID 1963589). Further: nearly all actives have a fitted effect of over 35% in size. In a few lines:
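Agonist-mode calcium-flux screen: compounds at 15 concentrations, three independent runs, were pin-transferred onto dye-loaded human CHRM1-CHO cells. Fluorescence was then recorded kinetically every second over minutes.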

Test [14] is described as follows: cAMP Responsive Elements (CRE) small molecule agonists, cell-based qHTS assay (AID 1963590). In a few lines: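 Agonist mode: compound added to CRE-bla HEK 293T cells (2,000/well, 18 h after plating) for 3 h at 37 C/5% CO2. Reporter activity detected via FRET beta-lactamase substrate, 2 h room-temperature loading.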
Test [15] is described as follows: cAMP Responsive Elements (CRE) small molecule antagonists, cell-based qHTS assay (AID 1963591; active means well fitted inhibition curve with a large enough effect in the signal ratio in the repeat runs, not every such curve was filed as active; the % refers to the signal ratio). In a few lines: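 Antagonist mode: compounds are added alongside the adenylyl cyclase activator NKH477 (0.25 uM final) to CRE-bla HEK293T cells for 3 h. LiveBLAzer FRET substrate, 2 h at room temperature, reports bla expression.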
For test [16], the target named is Beta-2 adrenergic receptor (Homo sapiens) (UniProt P07550). In words: Adrenergic beta2 receptor (ADRB2) small molecule antagonists, cell-based qHTS assay (AID 1963592). Further: series mostly up to about 92 µM; nearly all actives have a fitted effect of over 50% in size. The method in brief:
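Assay format: CHO-ADRB2 cells, 18-20hr seeding at 37C/5% CO2, then compound plus 1nM isoproterenol agonist mix for 0.5hr RT. Homogeneous time-resolved fluorescence cAMP detection after 1hr, expressed as 665/615 nm ratio.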

Test [17] shares this target. In words: Adrenergic beta2 receptor (ADRB2) small molecule agonists, cell-based qHTS assay (AID 1963593).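 Further: CHO cells stably overexpressing human ADRB2.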 The method in brief: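 CHO cells stably over-expressing ADRB2 were plated overnight at 37C, then dosed with compounds plus a stimulation mix containing 100uM IBMX and 25uM Ro-20-1724 for 0.5hr at room temperature. cAMP was measured by HTRF competition, 1hr.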
In test [18] the target is D(2) dopamine receptor (Homo sapiens) (UniProt P14416). The test is described as follows: Dopamine D2 receptor (DRD2) small molecule agonists, cell-based qHTS assay (AID 1963594). Further: nearly all actives have a fitted effect of over 35% in size. Further: potency means the concentration at half of the fitted maximal effect. The method in brief: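 HEK293 cells stably expressing human DRD2, pre-treated with PDE inhibitor Ro20-1724 (0.1 mM final) and compound 10 min at room temperature, then stimulated with NKH477 (200nM […]) for 30 min. cAMP read by HTRF (665/620 nm).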

Test [19] shares this target. In words: Dopamine D2 receptor (DRD2) small molecule antagonists, cell-based qHTS assay (AID 1963595; active means well fitted inhibition curve with a large enough effect in the signal ratio in the repeat runs, with a control signal flat; the % refers to the signal ratio). In a few lines: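 Stable D2 receptor HEK293 line, 24 h after seeding. Compound preincubated 10 min, then quinpirole (12 nM) with forskolin analogue NKH477 (200 nM), 30 min, room temperature. Detection by time-resolved FRET of cAMP.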
Test [20] can be described thus: p53 small molecule agonists, cell-based qHTS assay with rat liver microsomes (AID 1963578). The method in brief: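 Quantitative HTS of the Tox21 10K library: p53RE-bla cells, rat liver microsomes plus NADPH at 0.5 mg/mL final each, 16 h at 37 C, beta-lactamase fluorescence detection.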

Sequence of Muscarinic acetylcholine receptor M1 (Homo sapiens) (P11229 whole entry, looked up): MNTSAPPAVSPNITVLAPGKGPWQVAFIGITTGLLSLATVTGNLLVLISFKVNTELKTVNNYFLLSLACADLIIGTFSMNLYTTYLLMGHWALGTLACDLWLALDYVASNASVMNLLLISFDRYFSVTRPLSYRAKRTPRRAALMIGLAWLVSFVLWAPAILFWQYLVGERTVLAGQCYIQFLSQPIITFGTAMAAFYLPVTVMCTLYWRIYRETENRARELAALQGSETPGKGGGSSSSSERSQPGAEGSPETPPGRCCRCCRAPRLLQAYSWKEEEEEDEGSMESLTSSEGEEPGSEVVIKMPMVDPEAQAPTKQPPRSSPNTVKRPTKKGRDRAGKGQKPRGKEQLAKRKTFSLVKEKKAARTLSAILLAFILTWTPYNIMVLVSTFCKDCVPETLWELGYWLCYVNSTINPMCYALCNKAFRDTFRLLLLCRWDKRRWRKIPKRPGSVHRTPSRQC
Sequence of Gonadotropin-releasing hormone receptor (Homo sapiens) (P30968 whole entry, looked up): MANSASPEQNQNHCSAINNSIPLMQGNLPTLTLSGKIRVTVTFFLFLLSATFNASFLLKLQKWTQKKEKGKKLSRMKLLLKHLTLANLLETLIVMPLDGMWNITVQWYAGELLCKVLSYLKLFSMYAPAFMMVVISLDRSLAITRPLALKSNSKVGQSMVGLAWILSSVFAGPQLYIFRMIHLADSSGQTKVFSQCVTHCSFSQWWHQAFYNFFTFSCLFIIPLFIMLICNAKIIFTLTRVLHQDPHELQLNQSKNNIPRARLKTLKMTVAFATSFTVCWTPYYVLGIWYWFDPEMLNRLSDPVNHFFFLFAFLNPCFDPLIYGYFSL
Sequence of 5-hydroxytryptamine receptor 2A (Homo sapiens) (P28223 whole entry, looked up): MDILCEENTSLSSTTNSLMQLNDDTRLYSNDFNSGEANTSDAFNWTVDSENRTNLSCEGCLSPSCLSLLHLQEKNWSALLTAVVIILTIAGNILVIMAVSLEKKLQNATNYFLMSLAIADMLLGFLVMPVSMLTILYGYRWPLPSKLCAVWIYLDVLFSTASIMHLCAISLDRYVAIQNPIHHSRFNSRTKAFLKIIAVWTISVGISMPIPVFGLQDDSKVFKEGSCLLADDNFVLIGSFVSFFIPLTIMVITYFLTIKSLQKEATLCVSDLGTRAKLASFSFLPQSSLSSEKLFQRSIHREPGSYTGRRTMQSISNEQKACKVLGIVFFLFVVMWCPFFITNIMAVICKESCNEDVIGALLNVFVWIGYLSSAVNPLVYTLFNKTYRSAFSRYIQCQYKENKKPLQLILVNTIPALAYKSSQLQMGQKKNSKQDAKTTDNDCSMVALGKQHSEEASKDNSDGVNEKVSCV
Sequence of KiSS-1 receptor (Homo sapiens) (Q969F8 whole entry, looked up): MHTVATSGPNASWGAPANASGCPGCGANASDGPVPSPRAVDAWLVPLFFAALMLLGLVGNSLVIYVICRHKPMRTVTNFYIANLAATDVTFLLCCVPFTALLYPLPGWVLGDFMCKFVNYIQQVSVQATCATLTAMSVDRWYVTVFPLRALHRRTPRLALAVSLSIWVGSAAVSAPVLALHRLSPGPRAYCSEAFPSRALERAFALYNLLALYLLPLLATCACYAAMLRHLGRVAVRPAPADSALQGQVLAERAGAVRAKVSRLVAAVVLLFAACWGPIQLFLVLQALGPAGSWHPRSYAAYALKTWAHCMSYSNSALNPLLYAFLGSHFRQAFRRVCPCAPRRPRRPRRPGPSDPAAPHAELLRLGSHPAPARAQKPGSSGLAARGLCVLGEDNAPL
Sequence of D(2) dopamine receptor (Homo sapiens) (P14416 whole entry, looked up): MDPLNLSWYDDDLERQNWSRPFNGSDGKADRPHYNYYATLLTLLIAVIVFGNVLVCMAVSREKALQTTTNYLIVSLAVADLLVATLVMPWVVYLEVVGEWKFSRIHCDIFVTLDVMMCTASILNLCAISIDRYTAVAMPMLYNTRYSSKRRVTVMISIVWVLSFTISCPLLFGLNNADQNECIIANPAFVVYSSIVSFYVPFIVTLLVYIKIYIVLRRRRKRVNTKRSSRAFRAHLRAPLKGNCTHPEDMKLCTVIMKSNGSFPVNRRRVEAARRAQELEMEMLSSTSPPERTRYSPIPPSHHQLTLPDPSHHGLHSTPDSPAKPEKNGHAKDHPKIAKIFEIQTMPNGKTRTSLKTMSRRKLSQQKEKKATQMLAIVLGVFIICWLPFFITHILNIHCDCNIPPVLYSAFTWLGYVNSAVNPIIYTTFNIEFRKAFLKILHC
Sequence of Beta-2 adrenergic receptor (Homo sapiens) (P07550 whole entry, looked up): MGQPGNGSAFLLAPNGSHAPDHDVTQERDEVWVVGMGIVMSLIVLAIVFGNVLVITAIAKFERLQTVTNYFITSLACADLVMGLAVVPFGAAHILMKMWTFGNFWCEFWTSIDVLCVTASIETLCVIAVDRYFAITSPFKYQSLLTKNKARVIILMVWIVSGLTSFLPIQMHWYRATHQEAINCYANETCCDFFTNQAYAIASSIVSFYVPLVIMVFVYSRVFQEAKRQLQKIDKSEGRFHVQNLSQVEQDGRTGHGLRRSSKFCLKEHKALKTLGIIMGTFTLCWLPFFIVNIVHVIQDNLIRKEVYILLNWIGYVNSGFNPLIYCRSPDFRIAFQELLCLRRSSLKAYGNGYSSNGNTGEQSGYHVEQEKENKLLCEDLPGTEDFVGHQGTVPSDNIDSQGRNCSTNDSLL

In the case of `O=c1[nH]c2cc(C(F)(F)F)c(N3CCOCC3)cc2n(CP(=O)(O)O)c1=O`, the Potency entry in test [1], in [2], in test [3], in test [4], in test [5] and in test [6] was “inactive” in each case. The Potency result in test [7], in [8], in test [9], in [10], in test [11] and in test [12] was “inactive” each time. Also, the Potency entry in [13], in test [14], in test [15], in test [16], in test [17] and in [19] was “inactive” in each case. Also, the Potency in test [18] was 29.8 µM (active).
In the case of `O[C@@H]([C@H](O)[C@H](O)CBr)[C@H](O)CBr`, the Potency entry in [1], in [2], in [3], in test [4], in [5] and in test [6] was “inactive” throughout. The Potency entry in test [7], in [8], in [9], in test [10], in test [11] and in [12] was “inactive” throughout. Besides, the Potency result in test [13], in test [14], in test [16], in test [17] and in [18] was “inactive” in each case.
As for `CC(C)CCCCCCc1ccc(O)cc1`, the Potency was 6.22 µM (active) in [1]; 2.48 µM (active) and inactive in test [2]; 18.5 µM (active) in test [7]; 45.8 µM (active) in [8]; 34 µM (active) in test [10]; 44.4 µM (active) and 49 µM (active) in test [11]. Further, the Potency result in [3], in test [4], in test [5], in test [20], in test [12] and in [13] was “inactive” each time. Further, the Potency entry in test [16] and in test [18] was “inactive” in each case.
`CNC(=O)[C@H]1O[C@@H](n2cnc3c(NCc4cc(Cl)ccc4OCc4cc(C)no4)ncnc32)[C@H](O)[C@@H]1N`: the Potency result in test [1], in test [2], in test [3], in test [4], in test [5] and in [6] was “inactive” throughout. Moreover, the Potency entry in test [7], in test [8], in [9], in [10], in test [12] and in test [13] was “inactive” in each case. Also, the Potency entry in test [14], in test [18] and in [19] was “inactive” each time.
In the case of `C=C(C)C(=O)NCCC[N+](C)(C)C`, the Potency result in test [1], in test [2], in test [3], in test [4], in [5] and in test [20] was “inactive” each time. Also, the Potency entry in test [7], in [8], in test [10], in test [11], in [12] and in test [13] was “inactive” throughout. The Potency result in test [15], in test [16] and in test [19] was “inactive” throughout.
For `CC[C@]1(O)C[C@@H]2CN(CCc3c([nH]c4ccccc34)[C@@](C(=O)OC)(c3cc4c(cc3OC)N(C)[C@H]3[C@@](O)(C(=O)OC)[C@H](OC(C)=O)[C@]5(CC)C=CCN6CC[C@]43[C@@H]65)C2)C1`, the Potency entry in test [1], in test [3], in test [4], in [5], in test [20] and in test [16] was “inactive” throughout. Moreover, the Potency entry in [18] and in [19] was “inactive” each time. Moreover, in test [2], the Potency was 211 nM (active) and 596 nM (active).
Turning to `CN(C)Cc1ccccc1O`, the Potency result in test [1], in test [2], in test [3], in test [4], in test [5] and in [20] was “inactive” each time. Besides, the Potency result in [7], in test [9], in test [11], in test [12], in test [13] and in test [14] was “inactive” throughout. Moreover, the Potency result in test [15], in [16], in test [17], in [18] and in test [19] was “inactive” each time.
For the molecule `CC(=O)Oc1cccc(O)c1`, the Potency entry in [1], in test [2], in test [3], in test [4], in [5] and in [6] was “inactive” throughout. Besides, the Potency entry in [7], in [8], in [9], in test [10], in [11] and in [12] was “inactive” each time. For the same molecule, the Potency result in [13], in test [14], in test [15], in [16], in test [18] and in test [19] was “inactive” throughout.
